Source: PubChem BioAssay (EPA / NIEHS)
Values joined by “and” are separate entries in the source; they are usually repeats but may differ in a detail not shown here. Equal entries are not always repeated. Results filed as inconclusive are left out. Some compounds were tested as several samples or in several runs, with calls that do not always agree. Active and inactive are the calls of the source. The calls were made as follows: active = hit-call score of the fitted dose curve at least 0.9, where 1 is the maximum; inconclusive = response in the unintended direction; inactive = score below 0.9.

Target: Estrogen receptor (Homo sapiens) + Estrogen receptor beta (Homo sapiens) (UniProt P03372+Q92731)
Sequence (P03372 whole entry, looked up): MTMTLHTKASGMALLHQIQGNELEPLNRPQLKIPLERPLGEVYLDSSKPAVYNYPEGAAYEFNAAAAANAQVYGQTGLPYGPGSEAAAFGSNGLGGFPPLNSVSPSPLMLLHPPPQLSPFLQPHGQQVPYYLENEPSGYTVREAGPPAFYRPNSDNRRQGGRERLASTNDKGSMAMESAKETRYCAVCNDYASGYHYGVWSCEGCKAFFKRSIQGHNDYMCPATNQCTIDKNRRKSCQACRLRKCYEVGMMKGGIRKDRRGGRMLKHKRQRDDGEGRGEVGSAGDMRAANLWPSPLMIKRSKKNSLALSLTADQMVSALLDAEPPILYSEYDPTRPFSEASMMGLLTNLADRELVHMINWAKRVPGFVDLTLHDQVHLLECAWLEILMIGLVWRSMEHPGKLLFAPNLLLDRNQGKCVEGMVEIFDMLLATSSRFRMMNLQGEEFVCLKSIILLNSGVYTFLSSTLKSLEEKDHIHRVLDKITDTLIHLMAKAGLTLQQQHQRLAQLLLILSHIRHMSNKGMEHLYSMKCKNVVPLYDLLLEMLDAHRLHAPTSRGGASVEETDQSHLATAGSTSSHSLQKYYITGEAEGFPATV
Sequence (Q92731 whole entry, looked up): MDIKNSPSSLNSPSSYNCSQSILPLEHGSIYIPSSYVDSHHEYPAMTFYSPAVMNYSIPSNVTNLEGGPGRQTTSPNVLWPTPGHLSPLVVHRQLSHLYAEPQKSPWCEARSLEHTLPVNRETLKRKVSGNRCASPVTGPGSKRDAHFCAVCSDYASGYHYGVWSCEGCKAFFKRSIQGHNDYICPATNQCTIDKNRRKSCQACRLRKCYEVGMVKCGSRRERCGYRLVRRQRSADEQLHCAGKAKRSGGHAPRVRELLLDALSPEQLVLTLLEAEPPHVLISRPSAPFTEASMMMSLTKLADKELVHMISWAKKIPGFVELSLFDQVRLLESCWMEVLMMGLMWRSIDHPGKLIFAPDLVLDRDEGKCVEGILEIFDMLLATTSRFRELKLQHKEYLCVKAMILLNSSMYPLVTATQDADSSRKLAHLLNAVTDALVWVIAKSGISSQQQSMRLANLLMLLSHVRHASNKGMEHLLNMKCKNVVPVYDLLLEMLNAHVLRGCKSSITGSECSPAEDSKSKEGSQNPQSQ
Experiment: OT_ER_ERaERb_1440: Odyssey Thera (OT) 24-hour HEK293T Protein-Complementation Assay for Estrogen Receptor-alpha/-beta Homodimer (AID 2283356);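 also: hits raise reporter fluorescence and both agonists and antagonists give an increase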
Procedure: OT_ER_ERaERb_1440 is a cell-based assay that uses HEK293T, a human kidney cell line, with measurements taken at 24 hours after chemical dosing in a 384-well plate.OT_ER_ERaERb_1440 is one of one assay component(s) measured or calculated from the OT_ER_ERaERb_1440 assay. It is designed to make measurements of protein fragment complementation, a form of binding reporter, as detected with fluorescence intensity signals by Protein-fragment Complementation technology.Data from the assay component OT_ER_ERaERb_1440 was analyzed into 1 assay endpoint. This assay endpoint, OT_ER_ERaERb_1440, was analyzed in the positive analysis fitting direction relative to DMSO as the negative control and baseline of activity. Using a type of binding reporter, measures of receptor for gain-of-signal activity can be used to understand the binding at the pathway-level as they relate to the gene ESR1 and ESR2. Furthermore, this assay endpoint can be referred to as a primary readout, because the performed assay has only produced 1 assay endpoint. To generalize the intended target to other relatable targets, this assay endpoint is annotated to the nuclear receptor intended target family, where the subfamily is steroidal.
Protein-fragment complementation assay, or PCA, is a method for the identification and quantification of protein-protein interactions. In the PCA, the proteins of interest ("bait" and "prey") are each covalently linked to fragments of a third protein (e.g. DHFR, which acts as a "reporter"). Interaction between the bait and the prey proteins brings the fragments of the reporter protein in close proximity to allow them to form a functional reporter protein whose activity can be measured. The OT ER alpha / ER beta assay is a heterodimer PCA of the ligand binding domain (LBD) of ER alpha (amino acids 310-547) and human ER beta (amino acids 263-489) stably expressed in HEK293T cells. […] Fluorescent signal in the basal state of the assay is very low and is primarily punctuate and cytoplasmic. Modulation of this assay is quantified as an increase in mean fluorescence intensity in the nucleus (for agonists) or in the nucleus and cytoplasm (antagonists) relative to vehicle controls, and can be quantified on a high content imaging device or a laser scanning cytometer. The latter instrument is favored for this assay because of the rapid mode of data acquisition, the ability to acquire data from the entire cell population in a well (as opposed to a fraction of the well on the high content devices) and the larger dynamic range typically achieved with this instrument. To assess sensitivity of the ER alpha/ER beta LBD assay to ligand, cells were treated with the ER agonist 17- beta-estradiol (E2) in 10-point concentration- response format for 24 hours and monitored response on a laser scanning plate cytometer (Acumen eX3; TTP Lab Tech).

SMILES | outcome | AC50
CCCCCCCCCCCCc1ccccc1S(=O)(=O)O | inactive | –
CCCCCCCCCCCCN1CCCC1=O | inactive | –
c1ccc2c(c1)Cc1ccccc1-2 | inactive | –
CC(C)(C)c1ccc(O)c(C(C)(C)C)c1 | inactive | –
OCCC(F)(F)C(F)(F)C(F)(F)C(F)(F)C(F)(F)C(F)(F)C(F)(F)C(F)(F)F | inactive | –
CCCCCCCC(=O)O | – | 17.1 µM (active)
CC[C@H](C)[C@@H](C(=O)O)n1sc2ccccc2c1=O | inactive | –
Cc1oc(-c2ccccc2)nc1CCOc1ccc(C[C@H](Nc2ccccc2C(=O)c2ccccc2)C(=O)O)cc1 | inactive | –
CC(C)(C)CC(C)(C)c1ccc(O)c(-n2nc3ccccc3n2)c1 | inactive | –
COc1ccc([N+](=O)[O-])cc1N | inactive | –
O=C(O)Cc1cc(I)c(Oc2cc(I)c(O)c(I)c2)c(I)c1 | inactive | –
OCCC(F)(F)C(F)(F)C(F)(F)C(F)(F)C(F)(F)C(F)(F)F | inactive | –
CN(C)C=O | inactive | –
OC1CCC(C2CCCCC2)CC1 (stereo not given) | inactive | 60.7 µM (active) and 64.1 µM (active) and 59.4 µM (active)
CC(=O)CC(C)(C)O | inactive | –
O=C(O)c1ccccc1C(c1ccc(O)cc1)c1ccc(O)cc1 | inactive | –
CC[C@H](c1ccc(O)cc1)[C@@H](CC)c1ccc(O)cc1 | – | 100 nM (active) [middle of 5 runs]
NC(=O)N(O)[C@@H]1C=C[C@H](Oc2cccc(Oc3ccc(F)cc3)c2)C1 | – | 34.8 µM (active)
CCCCC(CC)COC(=O)CCCCC(=O)OCc1ccccc1 (stereo not given) | inactive | –
CCCCCCCCC(=O)O | inactive | –

SMILES | outcome | AC50
Oc1cccc(O)c1 | – | 32.1 µM (active)
CCc1ccc(CCOc2ccc(CC3SC(=O)NC3=O)cc2)nc1 (stereo not given) | inactive | –
Oc1cc2ccccc2c2ccccc12 | inactive | –
CCCCCCC(=O)O | inactive | –
CC(C)(C)c1cc(C(C)(C)C)c(O)c(C(C)(C)C)c1 | – | 73.3 µM (active)
Cc1cc(CCN2CCN(c3nsc4ccccc34)CC2)cc2c1NC(=O)CC2(C)C | inactive | –
CCCCC(CC)COC(=O)CCCCC(=O)OCC(CC)CCCC (stereo not given) | inactive | –
N#C[C@@H]1CC(F)(F)CN1C(=O)CNC1CC2CCC(C1)N2c1ncccn1 (stereo not given in full) | inactive | –
CCCOC(=O)c1ccc(O)cc1 | – | 15.5 µM (active)
CCCCCCCCCCCCCCCS(=O)(=O)Oc1ccccc1 | inactive | –
CCc1nn(C2CCCCC2)c2cc(C3(C#N)CCC(C(=O)O)CC3)ccc12 (stereo not given) | inactive | –
Nc1cccc2c(N)cccc12 | inactive | –
NC(=O)N1C(=O)C(C(=O)c2cc(Cl)cs2)c2cc(F)c(Cl)cc21 (stereo not given) | inactive | –
C#C[C@]1(O)CC[C@H]2[C@@H]3CCC4=CC(=O)CC[C@@H]4[C@H]3CC[C@@]21C | inactive | –
CN1CCC[C@H]1c1cccnc1 | inactive | –
COCC(C)OCC(C)O (stereo not given) | inactive | –
C[C@@H]1C[C@H]2[C@@H]3CCC4=CC(=O)C=C[C@]4(C)[C@@]3(F)[C@@H](O)C[C@]2(C)[C@@]1(O)C(=O)COP(=O)(O)O | inactive | –
O=C1OC2(c3ccccc31)c1cc(Br)c(O)c(Br)c1Oc1c2cc(Br)c(O)c1Br | – | 53.7 µM (active)
CCCCCCCCOC(=O)CCCCCCCCC(=O)OCCCCCCCC | inactive | –
